Only some compounds are listed: those with a hit (about 3.5% of all), similar ones and a draw of the others.
MITF inh: blocks human microphthalmia-associated transcription factor | O75030 | AlphaScreen MITF homodimerization, bead proximity signal | inhibition, % at 2.6 µM | 0.91% of 650,000 active | AID 1259374; in the data active = inhibition above about 50%;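 note: 0% = vehicle wells with protein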
GPR151 ag: activates the human receptor GPR151; Q8TDV0; PathHunter beta-arrestin GPR151 cells, luminescence; activation, % at 11.2 µM; 1% of 650,000 active; AID 1508602; in the data active = activation above about 4.9%;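 note: 0% = median of compound wells and 100% = cells with positive control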
TEAD-YAP inh: TEAD-YAP interaction inhibition; HEK-TIYL cells, TEAD-Gal4/YAP UAS-luciferase luminescence; 1.4% of 640,000 active; AID 1259422; inhibition, % at 9.12 µM; in the data active = inhibition above about 32%;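 note: 0% = median of test compound wells and 100% = reference inhibitor wells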
FBW7 act: human FBW7 E3 ligase activation, primary screen; Q969H0; AlphaScreen FBW7–phospho-cyclin E peptide binding, activator screen; normalized activity (activation), % at 26.1 µM; 0.13% of 650,000 active; in the data active = normalized activity above about 1.9%;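 note: purified mutant Fbw7 with reduced substrate affinity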
GPR151 confirm: confirmation of human GPR151 activators; shares compounds with GPR151 ag; GPR151 PathHunter beta-arrestin cells, luminescence, 90 min; % of EA-reagent control over plate median; activation, % at 11.2 µM; 6,700 tested, under 10 active; AID 1508609;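 active = mean percent activation across replicates above the confirmation screen cutoff of 4.91%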
GPR119 counter: counter-screen for GPR151 activators: effect on human GPR119. GPR119 PathHunter beta-arrestin cells, luminescence, 90 min; 0 = compound-well median, 100 = enzyme-acceptor control. 0.3% of 6,700 active. activation, % at 11.2 µM. shares compounds with GPR151 ag;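 active = mean percent activation in the counterscreen above 29.09%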;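 note: counterscreen on off-target GPR119 to flag nonselective hits from the GPR151 activator screen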
* marks the source's active call; other numbers are inactive results; ! = not active in a repeat.

Results for COc1ccc(C(=O)NC2CC2)cc1OC1CCN(C2CCC2)CC1 ?
MITF inh: 7; GPR151 ag: 7.0*; TEAD-YAP inh: -15; FBW7 act: 0; GPR151 confirm: 0; GPR119 counter: 1

What do the screens show for `C/C(=C/C(=O)c1ccc(Cl)cc1)Nc1cccc(O)c1`?
MITF inh: 12; GPR151 ag: 5.8*; TEAD-YAP inh: -9; FBW7 act: 0; GPR151 confirm: -1; GPR119 counter: -10

How did COc1ccc(-c2nnc(SCC(=O)Nc3cc(C)on3)nc2-c2ccc(OC)c(OC)c2)cc1OC do in these assays?
MITF inh: 6; GPR151 ag: -1; TEAD-YAP inh: -6; FBW7 act: 0

Results for CC(C)NC(=O)c1ccc2c(=O)n(Cc3ccc(Cl)cc3)c(=S)[nH]c2c1 ?
MITF inh: 8; GPR151 ag: 6.1*; TEAD-YAP inh: -5; FBW7 act: 0; GPR151 confirm: 0; GPR119 counter: 2

How did CC(C)c1nc(CNc2nc3nonc3nc2N(C)C)cs1 do in these assays?
MITF inh: 15; GPR151 ag: 6.8*; TEAD-YAP inh: 3; FBW7 act: 0; GPR151 confirm: -1; GPR119 counter: -8

How did CC(=O)N1CCc2cc(C(=O)CN3CC(C)CC(C)C3)ccc21 (stereo not drawn) do in these assays?
MITF inh: 12; GPR151 ag: 6.2*; TEAD-YAP inh: -1; FBW7 act: 0; GPR151 confirm: -1; GPR119 counter: -14

How did Cc1ccc(C)c(CSc2nc3nc(C)c(Cc4c(F)cccc4Cl)c(C)n3n2)c1 do in these assays?
MITF inh: 2; GPR151 ag: 6.3*; TEAD-YAP inh: 3; FBW7 act: 0; GPR151 confirm: 0; GPR119 counter: 11

How did O=C(CCc1nnc(C2(c3ccc(Cl)cc3)CCC2)o1)NCCCc1cccnc1 do in these assays?
MITF inh: -5; GPR151 ag: -1; TEAD-YAP inh: -18; FBW7 act: 0

Results for CC(C)N(CCNc1nc(NCCCN2CCCC2=O)nc2nc[nH]c12)C(C)C ?
MITF inh: 0; GPR151 ag: 3; TEAD-YAP inh: 2; FBW7 act: 0

What do the screens show for `Cc1ncc2c(Nc3ccncc3)nc3ccccc3n12`?
MITF inh: 11; GPR151 ag: 0; TEAD-YAP inh: -27; FBW7 act: 0

Results for NS(=O)(=O)c1ccc(NC(=S)Nc2ccc(Cl)cc2F)cc1 ?
MITF inh: 2; GPR151 ag: 2; TEAD-YAP inh: 4; FBW7 act: 0

Results for COc1ccc(CNc2c3c(nc4nncn24)CCC3)cc1 ?
MITF inh: -7; GPR151 ag: 7.3*; TEAD-YAP inh: -3; FBW7 act: 0; GPR151 confirm: -1; GPR119 counter: -14

Results for COc1ccc(NC(=O)CCS(=O)(=O)c2ccc3c(c2)SCC(=O)N3)cc1OC ?
MITF inh: -4; GPR151 ag: 1; TEAD-YAP inh: -4; FBW7 act: 0

How did CCOC(=O)CN1CC(O)=C(C=NCc2ccccc2)C1=O do in these assays?
MITF inh: 16; GPR151 ag: 7.4*; TEAD-YAP inh: 0; FBW7 act: 0; GPR151 confirm: 0; GPR119 counter: 10

Results for Cc1cc(N2CCN(c3ncccn3)CC2)nc2ccc(NC(=O)Cc3cccs3)cc12 ?
MITF inh: -7; GPR151 ag: 5.1*; TEAD-YAP inh: 13; FBW7 act: 0; GPR151 confirm: 1; GPR119 counter: -8

How did O=C(CCN1C(=O)S/C(=C\c2ccc(Cl)cc2)C1=O)Nc1ccc(C(=O)O)cc1 do in these assays?
MITF inh: 16; GPR151 ag: 6.9*; TEAD-YAP inh: 1; FBW7 act: 0; GPR151 confirm: 0; GPR119 counter: -7

What do the screens show for `O=C(O)c1ccccc1C=Nc1ccc2[nH]c(=O)[nH]c2c1`?
MITF inh: 3; GPR151 ag: 1; TEAD-YAP inh: 0; FBW7 act: 0

Results for C#CCn1c(=NC(=O)CN2C(=O)CCC2=O)sc2c(C)cc(C)cc21 ?
MITF inh: 3; GPR151 ag: 7.2*; TEAD-YAP inh: -3; FBW7 act: 0; GPR151 confirm: 0; GPR119 counter: 0

What do the screens show for `CCOC(=O)CSc1nc2cc(C(=O)NC3CCCCC3)ccc2c(=O)n1CCc1ccccc1`?
MITF inh: 17; GPR151 ag: 5.1*; TEAD-YAP inh: 13; FBW7 act: 0; GPR151 confirm: 0; GPR119 counter: -1

How did COc1ccc(CCS(=O)(=O)Nc2ccc3c(c2)N(C(=O)C2CCCO2)CC3)cc1 (stereo not drawn) do in these assays?
MITF inh: 25; GPR151 ag: 5.8*; TEAD-YAP inh: 4; FBW7 act: 0; GPR151 confirm: -1; GPR119 counter: -16

How did COc1ccccc1NC(=O)Cn1cnc2sc(C(=O)Nc3cccc(C(F)(F)F)c3)c(C)c2c1=O do in these assays?
MITF inh: -5; GPR151 ag: -1; TEAD-YAP inh: 1; FBW7 act: 0

How did CCCCCCCCCCCCCCCCCCOC[C@H](COP(=O)(O)OCC[N+](C)(C)C)OC(C)=O do in these assays?
MITF inh: -13; GPR151 ag: 5.2*; GPR151 confirm: 0; GPR119 counter: -7

How did Cc1onc(-c2ccccc2)c1C(=O)NC1=NCCS1 do in these assays?
MITF inh: 8; GPR151 ag: 1; TEAD-YAP inh: 4; FBW7 act: 0

How did COc1cc([N+](=O)[O-])cc(/C=C2/C(=O)NC(=O)N(c3cccc(C)c3)C2=O)c1O do in these assays?
MITF inh: 2; GPR151 ag: 5.3*; TEAD-YAP inh: 4; FBW7 act: 0; GPR151 confirm: 1; GPR119 counter: 7

Results for COc1ccc(CCc2nnc(CCC(=O)NCc3ccccc3F)o2)cc1 ?
MITF inh: -26; GPR151 ag: 0; TEAD-YAP inh: -47; FBW7 act: 0

How did CCOc1ccc(NC(=O)CC2Sc3ccc(C(F)(F)F)cc3NC2=O)c([N+](=O)[O-])c1 (stereo not drawn) do in these assays?
MITF inh: 9; GPR151 ag: 5.0*; TEAD-YAP inh: -2; FBW7 act: 0; GPR151 confirm: 0; GPR119 counter: 8

How did CCOC(=O)c1sc(/N=C/N(C)C)c(C(=O)OCC)c1C do in these assays?
MITF inh: 1; GPR151 ag: 11*; TEAD-YAP inh: -9; FBW7 act: 0; GPR151 confirm: 1; GPR119 counter: 5

Results for FC(F)(F)c1ccc(-c2cnnc(N3CCN(Cc4cccnc4)CC3)n2)cc1 ?
MITF inh: -2; GPR151 ag: 6.0*; TEAD-YAP inh: 6; FBW7 act: 0; GPR151 confirm: 0; GPR119 counter: -2

Results for CCOC(=O)C1=C(C)N(C)C(=O)NC1c1ccccc1Cl (stereo not drawn) ?
MITF inh: 2; GPR151 ag: -2; TEAD-YAP inh: -2; FBW7 act: 0

How did COC(=O)c1cc(CNC(=O)C(C)C)cc(NS(=O)(=O)c2ccccc2Cl)c1 do in these assays?
MITF inh: -7; GPR151 ag: 5.6*; TEAD-YAP inh: -9; FBW7 act: 0; GPR151 confirm: 0; GPR119 counter: 17

Results for Cc1sc2ncnc(NCC(C)O)c2c1C (stereo not drawn) ?
MITF inh: -25; GPR151 ag: 4.9*; TEAD-YAP inh: -2; FBW7 act: 0; GPR151 confirm: -1; GPR119 counter: 4
